Data taken from PubChem BioAssay (NCI).
“And” between values parts separate entries of the source, which are not always exact repeats. Equal entries are not always repeated. Compounds without any hit were thinned out: in the full panel of roughly 79,000, 15% have a hit. The source made the active and inactive calls. No stated cut-off is given here; in the data, active means growth inhibition above about 70%; inactive means the rest.

Legend:
[1] = NCI Yeast Anticancer Drug Screen. Data for the sgs1 strain (AID 173);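 further: 0% = growth of vehicle-only control cultures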; conditions: S. cerevisiae sgs1 mutant, stronger effect = higher value
In short: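 Compounds applied to genetically altered yeast; growth compared with vehicle-treated cultures to give % inhibition.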

[2] = NCI Yeast Anticancer Drug Screen. Data for the mlh1 rad18 strain (AID 175); conditions: S. cerevisiae mlh1 rad18 strain growth inhibition, stronger effect = higher value
In short: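 Cells of a genetically altered yeast strain, deficient in DNA damage repair, were treated with compound. Their growth was then compared with that of vehicle-treated cultures to give inhibition.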

[3] = NCI Yeast Anticancer Drug Screen. Data for the rad18 strain (AID 177); conditions: S. cerevisiae rad18 mutant growth inhibition, stronger effect = higher value
In short: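 Compounds are applied to a repair-deficient yeast strain, and growth is compared with that of vehicle-treated cultures to give percent inhibition.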

[4] = NCI Yeast Anticancer Drug Screen. Data for the wt1 strain (AID 149);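 further: 0% = growth of vehicle-treated wt1 cultures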; conditions: S. cerevisiae wt1 strain (SPY 50644) growth inhibition, stronger effect = higher value
In short: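 The wt1 strain was treated with compounds, and growth was compared with vehicle-treated cultures to give inhibition.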

[5] = NCI Yeast Anticancer Drug Screen. Data for the rad50EPP+ strain (AID 151);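 further: 0% = growth of vehicle-treated control cultures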; conditions: S. cerevisiae rad50 mutant strain, stronger effect = higher value
In short: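 rad50EPP+ yeast treated with test compounds. Readout: growth vs vehicle control.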

[6] = NCI Yeast Anticancer Drug Screen. Data for the mgt1 strain (AID 153); conditions: S. cerevisiae mgt1 mutant growth inhibition, stronger effect = higher value
In short: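 Growth inhibition relative to vehicle controls was scored for the mgt1 yeast strain after compound exposure.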

[7] = NCI Yeast Anticancer Drug Screen. Data for the rad50 strain (AID 155);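 further: 0% = growth of vehicle-only cultures of the same strain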; conditions: S. cerevisiae rad50 strain growth inhibition, stronger effect = higher value
In short: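 Cells are treated with compound, grown, and their growth is then scored against vehicle-only cultures of the same repair-deficient yeast strain.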

[8] = NCI Yeast Anticancer Drug Screen. Data for the mec2-1 strain (AID 157); conditions: S. cerevisiae mec2-1 strain, stronger effect = higher value
In short: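 Growth inhibition is read against vehicle-treated controls after compound exposure of the mec2-1 yeast strain, which is defective in DNA damage repair or cell cycle control.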

[9] = NCI Yeast Anticancer Drug Screen. Data for the rad14 strain (AID 159);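 further: 0% = growth of vehicle-treated control cultures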; conditions: S. cerevisiae rad14 strain growth inhibition, stronger effect = higher value
In short: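 Readout: yeast growth inhibition, referenced to vehicle-only cultures. Strain bears a defined alteration in DNA damage repair.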

[10] = NCI Yeast Anticancer Drug Screen. Data for the sgs1 mgt1 strain (AID 161);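 further: 0% = growth of cultures given vehicle only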; conditions: S. cerevisiae sgs1 mgt1 strain, stronger effect = higher value
In short: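 Yeast cells carrying a defined DNA-repair defect were exposed to test compounds. Growth inhibition was measured relative to vehicle-treated controls.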

[11] = NCI Yeast Anticancer Drug Screen. Data for the CLN2oe strain (AID 163);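 further: 0% = growth of vehicle-only control cultures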; conditions: S. cerevisiae CLN2oe strain, stronger effect = higher value
In short: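 Compound-treated yeast; growth vs vehicle ctrl = % inhibition. Genetically altered strain (cell-cycle control).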

[12] = NCI Yeast Anticancer Drug Screen. Data for the cln2 rad14 strain (AID 165);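 further: 0% = growth equal to vehicle treated cultures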; conditions: S. cerevisiae cln2 rad14 strain, stronger effect = higher value
In short: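 Growth inhibition, relative to vehicle-treated controls, is the read-out. The test organism is a yeast strain with defined genetic alterations, cln2 rad14.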

[13] = NCI Yeast Anticancer Drug Screen. Data for the bub3 strain (AID 167); conditions: S. cerevisiae bub3 mutant strain, stronger effect = higher value
In short: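 Part of a panel of yeast mutants defective in DNA damage repair or cell cycle regulation. Each strain is grown with compound, and inhibition is calculated relative to solvent-treated cultures.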

[14] = NCI Yeast Anticancer Drug Screen. Data for the wt2 strain (AID 169);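 further: 0% = growth of vehicle-treated yeast cultures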; conditions: S. cerevisiae wt2 strain growth inhibition, stronger effect = higher value
In short: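 Compound exposure of yeast; growth compared with vehicle controls; inhibition reported.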

[15] = NCI Yeast Anticancer Drug Screen. Data for the mlh1 strain (AID 171);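 further: 0% = growth of vehicle-treated control cultures of the same strain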; conditions: S. cerevisiae mlh1 strain growth inhibition, stronger effect = higher value
In short: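 Compounds are applied to a genetically altered yeast strain, and its growth is compared with that of vehicle-treated cultures to give percent inhibition.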

[16] = at 5.0 µM (retest, dose inferred, filed as 0.5)
[17] = at 50.0 µM (retest, dose inferred, filed as 5.0)

Measured: growth inhibition

Cc1c2ccncc2c(C)c2c1oc1ccccc12
inactive: [1]; at 1.2 µM -5% | [1]; at 3.7 µM -6% | [1]; at 11.0 µM 16% | [2]; [16] 64% | [2]; at 50.0 µM 50.1% | [3]; at 1.2 µM -2% | [3]; at 3.7 µM 32% | [3]; at 11.0 µM 56%
active: [1]; at 33.0 µM 93% | [1]; at 100.0 µM 95% | [2]; [17] 90% | [3]; at 33.0 µM 95% | [3]; at 100.0 µM 98%

CC[C@]1(O)C[C@H]2CN(CCc3c([nH]c4ccccc34)[C@@](C(=O)OC)(c3cc4c(cc3OC)N(C)[C@H]3[C@@](O)(C(=O)OC)[C@H](OC(C)=O)[C@]5(CC)C=CCN6CC[C@]43[C@@H]65)C2)C1
inactive: [4]; at 1.2 µM 1% | [4]; at 3.7 µM -1% | [4]; at 11.0 µM -2% | [4]; at 33.0 µM -1% | [4]; at 100.0 µM -19% | [5]; at 1.2 µM -2% | [5]; at 3.7 µM -3% | [5]; at 11.0 µM -2% | [5]; at 33.0 µM -1% | [5]; at 100.0 µM -6% | [6]; at 1.2 µM -2% | [6]; at 3.7 µM -3% | [6]; at 11.0 µM -1% | [6]; at 33.0 µM -2% | [6]; at 100.0 µM -6% | [7]; at 1.2 µM -2% | [7]; at 3.7 µM -3% | [7]; at 11.0 µM 2% | [7]; at 33.0 µM -4% | [7]; at 50.0 µM -4.25% | [7]; at 100.0 µM -5% | [8]; at 1.2 µM -2% | [8]; at 3.7 µM 0% | [8]; at 11.0 µM -2% | [8]; at 33.0 µM 1% | [8]; at 50.0 µM -3.3% | [8]; at 100.0 µM -7% | [9]; at 1.2 µM -2% | [9]; at 3.7 µM -4% | [9]; at 11.0 µM 0% | [9]; at 33.0 µM -2% | [9]; at 100.0 µM -3% | [10]; at 50.0 µM 1.35% | [11]; at 1.2 µM -2% | [11]; at 3.7 µM 3% | [11]; at 11.0 µM 1% | [11]; at 33.0 µM -11% | [11]; at 100.0 µM -6% | [12]; at 50.0 µM 24.4% | [13]; at 1.2 µM 1% | [13]; at 3.7 µM 1% | [13]; at 11.0 µM -1% | [13]; at 33.0 µM -7% | [13]; at 50.0 µM 14.3% | [13]; at 100.0 µM -7% | [14]; at 1.2 µM -1% | [14]; at 3.7 µM 0% | [14]; at 11.0 µM -3% | [14]; at 33.0 µM -3% | [14]; at 100.0 µM -4% | [15]; at 1.2 µM 0% | [15]; at 3.7 µM -1% | [15]; at 11.0 µM -1% | [15]; at 33.0 µM -1% | [15]; at 100.0 µM -4% | [2]; at 50.0 µM 30.6% | [3]; at 1.2 µM -2% | [3]; at 3.7 µM -3% | [3]; at 11.0 µM -5% | [3]; at 33.0 µM -6% | [3]; at 100.0 µM -7%

CCC1SC(=S)N(c2ccc(Cl)cc2)C1=O (centres undefined)
active: [4]; at 100.0 µM 78% | [5]; at 33.0 µM 96% | [5]; at 100.0 µM 98% | [7]; at 33.0 µM 84% | [7]; at 100.0 µM 96% | [9]; at 100.0 µM 75% | [11]; at 100.0 µM 75% | [13]; at 100.0 µM 97% | [14]; at 100.0 µM 92% | [15]; at 100.0 µM 97% | [1]; at 33.0 µM 75% | [1]; at 100.0 µM 98% | [2]; [17] 71% | [3]; at 100.0 µM 87%
inactive: [4]; at 1.2 µM -2% | [4]; at 3.7 µM -2% | [4]; at 11.0 µM 10% | [4]; at 33.0 µM 23% | [5]; at 1.2 µM -5% | [5]; at 3.7 µM 21% | [5]; at 11.0 µM 42% | [7]; at 1.2 µM -17% | [7]; at 3.7 µM -19% | [7]; [16] 8% | [7]; at 11.0 µM 6% | [7]; [17] 35% | [7]; at 50.0 µM 45% | [8]; at 1.2 µM -3% | [8]; at 3.7 µM -5% | [8]; [16] 1% | [8]; at 11.0 µM -6% | [8]; at 33.0 µM -9% | [8]; [17] 43% | [8]; at 50.0 µM 26.7% | [8]; at 100.0 µM 16% | [9]; at 1.2 µM 4% | [9]; at 3.7 µM 1% | [9]; at 11.0 µM 12% | [9]; at 33.0 µM 26% | [10]; [16] 4% | [10]; [17] 68% | [10]; at 50.0 µM 66% | [11]; at 1.2 µM -9% | [11]; at 3.7 µM -10% | [11]; at 11.0 µM -16% | [11]; at 33.0 µM -20% | [12]; [16] -3% | [12]; [17] -4% | [12]; at 50.0 µM -11.6% | [13]; at 1.2 µM -11% | [13]; at 3.7 µM -10% | [13]; [16] -6% | [13]; at 11.0 µM -13% | [13]; at 33.0 µM 22% | [13]; [17] 44% | [13]; at 50.0 µM 6.05% | [14]; at 1.2 µM -5% | [14]; at 3.7 µM 1% | [14]; at 11.0 µM 20% | [14]; at 33.0 µM 65% | [15]; at 1.2 µM -14% | [15]; at 3.7 µM -10% | [15]; at 11.0 µM -10% | [15]; at 33.0 µM 48% | [1]; at 1.2 µM -8% | [1]; at 3.7 µM -8% | [1]; at 11.0 µM 22% | [2]; [16] 0% | [2]; at 50.0 µM 65% | [3]; at 1.2 µM -8% | [3]; at 3.7 µM -10% | [3]; at 11.0 µM -3% | [3]; at 33.0 µM 48%

COc1nc(N)c(N=CC(OC(C)=O)C(OC(C)=O)C(COC(C)=O)OC(C)=O)c(=O)n1C (centres undefined)
inactive: [7]; [16] -3% and -10% and 6% | [7]; [17] -9% and -4% and -19% | [8]; [16] 24% and -10% and 7% | [8]; [17] 3% and 1% and 5% | [10]; [16] 8% and 6% and 29% | [10]; [17] 13% and -2% and -3% | [12]; [16] -6% and 1% and 6% | [12]; [17] -13% and 6% and 19% | [13]; [16] 10% and 11% and 13% | [13]; [17] -7% and -8% and -4% | [2]; [16] -3% and -20% and -25% | [2]; [17] 0% and -18% and -21%
